This is part of a sample that, as a whole, favours compounds with a hit. Of some 83,000 tested, about 20% had one in any assay.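 Each cell line was grown in a 96-well plate and treated with one concentration of compound for 48 hours. Values below 10 were considered active.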 A number with no mark means an inactive call. Active and inactive are the calls of the source.

Among the test systems are SK-MEL-2 melanoma; EKVX NSCLC; SN12C renal; UO-31 renal; TK-10 renal; ACHN renal; A498 renal; CCRF-CEM leukemia; MOLT-4 leukemia; SR leukemia; OVCAR-8 ovarian; OVCAR-5 ovarian; OVCAR-4 ovarian; SK-OV-3 ovarian; IGROV1 ovarian; OVCAR-3 ovarian; HS 578T breast; NCI/ADR-RES ovarian; RPMI-8226 leukemia.
Experiment in all cases: NCI-60 one-dose screen, 48 h (100 = growth as untreated, 0 = no growth, -100 = all killed)
Holding throughout (conditions): 10 µM unless noted

Turning to `Nc1nc(=S)ss1`, the growth with SK-MEL-2 melanoma is 109%; with EKVX NSCLC, 108%; in the assay with SN12C renal it was 97.7%; with UO-31 renal it was 95.4%; with TK-10 renal, 108%; with ACHN renal it was 109%. The growth is 92.5% in the assay on A498 renal; 109% in the assay on CCRF-CEM leukemia; 90.4% in the assay on MOLT-4 leukemia; 80.6% in the assay on SR leukemia; 104% with OVCAR-8 ovarian; 114% in the assay with OVCAR-5 ovarian. The growth with OVCAR-4 ovarian was 106%; with SK-OV-3 ovarian, 101%; in the assay on IGROV1 ovarian it was 133%; in the assay with OVCAR-3 ovarian it was 116%; with HS 578T breast, 98.2%; in the assay with NCI/ADR-RES ovarian, 104%.

Take `CC(C(C(=O)N1CCCCC1)N1CCCCC1)N1CCCCC1` (stereo not given): the growth is 111% in the assay on SK-MEL-2 melanoma; 112% in the assay on EKVX NSCLC; 102% with SN12C renal; 94.9% with UO-31 renal; 101% with TK-10 renal; 116% in the assay with ACHN renal. The growth in the assay on A498 renal was 119%; with CCRF-CEM leukemia, 116%; in the assay with MOLT-4 leukemia it was 79.8%; in the assay with SR leukemia, 71.3%; in the assay with OVCAR-8 ovarian, 105%; with OVCAR-5 ovarian, 117%. For the same compound, the growth in the assay on OVCAR-4 ovarian was 116%; in the assay on SK-OV-3 ovarian, 103%; in the assay with IGROV1 ovarian it was 160%; in the assay with OVCAR-3 ovarian, 119%; in the assay on HS 578T breast, 103%; in the assay with NCI/ADR-RES ovarian, 112%.

In the case of `c1ccc2nc(Cn3cc[n+](Cc4ccc5ccccc5n4)c3)ccc2c1`, the growth was 55% in the assay on SK-MEL-2 melanoma; 88.3% with EKVX NSCLC; 40.5% in the assay with SN12C renal; 88% in the assay on UO-31 renal; 98.3% with TK-10 renal; 102% in the assay with ACHN renal. Further, the growth is 90.7% in the assay on A498 renal; 80% in the assay with CCRF-CEM leukemia; 65.4% in the assay on MOLT-4 leukemia; 47.8% in the assay with SR leukemia; 29.6% with RPMI-8226 leukemia; 76.2% in the assay with OVCAR-8 ovarian. The growth is 86.9% in the assay on OVCAR-5 ovarian; 33.7% with OVCAR-4 ovarian; 86.9% in the assay with SK-OV-3 ovarian; 52% with OVCAR-3 ovarian; 75.3% with HS 578T breast; 107% in the assay on NCI/ADR-RES ovarian.

In the case of `CCNC(=O)Oc1ccc(/C(=C(/CC)Cc2ccccc2)c2ccc(OCCN3CCOCC3)cc2)cc1`, the growth in the assay on SK-MEL-2 melanoma is 66.2%; in the assay with EKVX NSCLC it was 38.6%; in the assay with SN12C renal it was 67.7%; in the assay with UO-31 renal it was 23%; with TK-10 renal it was 76.2%; with ACHN renal, 59.8%. The growth was 76.9% in the assay on A498 renal; 61.7% with CCRF-CEM leukemia; 10.1% in the assay with MOLT-4 leukemia; 16% with RPMI-8226 leukemia; 57.8% with OVCAR-8 ovarian; 94.8% in the assay with OVCAR-5 ovarian. Also, the growth was 45.9% in the assay on OVCAR-4 ovarian; 75.5% with SK-OV-3 ovarian; 59.4% in the assay on IGROV1 ovarian; 50.8% with OVCAR-3 ovarian; 62.5% in the assay on HS 578T breast; 49.4% in the assay with NCI/ADR-RES ovarian.

Regarding `CN1CCN(CC(O)COc2c(Br)c(Br)c(Br)c3c2OC(C)(C)C3)CC1` (stereo not given), the growth with SK-MEL-2 melanoma is 38.5%; in the assay on EKVX NSCLC, 87.7%; in the assay with SN12C renal it was 92.5%; with UO-31 renal, -14.8% (active); in the assay on TK-10 renal it was 74.1%; with ACHN renal, 77.9%. Further, the growth was 58.1% with A498 renal; 15.6% with CCRF-CEM leukemia; 18.3% in the assay with MOLT-4 leukemia; -26.4% (active) in the assay on SR leukemia; -11.3% (active) in the assay on RPMI-8226 leukemia; 91.1% in the assay on OVCAR-8 ovarian. The growth in the assay with OVCAR-5 ovarian is 78.9%; with OVCAR-4 ovarian it was 82.3%; in the assay on SK-OV-3 ovarian it was 109%; with HS 578T breast it was 55.5%; with NCI/ADR-RES ovarian, 64.5%.

As to `CS(=O)(=O)OCC(COS(C)(=O)=O)C(c1ccccc1)c1ccccc1`, the growth in the assay on SK-MEL-2 melanoma is 123%; in the assay on EKVX NSCLC, 99.1%; in the assay with SN12C renal, 89.2%; with UO-31 renal, 91.2%; in the assay on TK-10 renal it was 110%; with ACHN renal, 107%. In addition, the growth with A498 renal was 93.3%; with CCRF-CEM leukemia, 99.6%; with MOLT-4 leukemia it was 75.7%; in the assay on SR leukemia it was 74.7%; in the assay with OVCAR-8 ovarian it was 118%; in the assay on OVCAR-5 ovarian, 110%. Moreover, the growth is 106% in the assay with OVCAR-4 ovarian; 101% with SK-OV-3 ovarian; 102% with IGROV1 ovarian; 127% with OVCAR-3 ovarian; 104% with HS 578T breast; 99% in the assay on NCI/ADR-RES ovarian.

For `Cc1cn([C@]2(CF)O[C@H](CO)C2C)c(=O)[nH]c1=O` (stereo not given in full), the growth in the assay with SK-MEL-2 melanoma is 98.3%; with EKVX NSCLC, 106%; in the assay with SN12C renal, 125%; in the assay with UO-31 renal, 109%; in the assay on TK-10 renal, 109%; in the assay with ACHN renal, 112%. Moreover, the growth is 115% in the assay with A498 renal; 114% in the assay on CCRF-CEM leukemia; 94% in the assay with MOLT-4 leukemia; 181% with SR leukemia; 150% in the assay on RPMI-8226 leukemia; 110% with OVCAR-8 ovarian. Moreover, the growth in the assay with OVCAR-5 ovarian was 94.5%; in the assay with OVCAR-4 ovarian it was 113%; in the assay on IGROV1 ovarian, -29.1% (active); in the assay with HS 578T breast it was 110%; in the assay on NCI/ADR-RES ovarian, 113%.

Turning to `NC(N)=N/N=C/c1ccc([N+](=O)[O-])cc1`, the growth is 115% in the assay on SK-MEL-2 melanoma; 102% in the assay on EKVX NSCLC; 96.7% with SN12C renal; 82.6% with UO-31 renal; 112% with TK-10 renal; 106% in the assay with ACHN renal. Besides, the growth was 79.7% in the assay with A498 renal; 112% in the assay on CCRF-CEM leukemia; 97.5% with MOLT-4 leukemia; 110% with SR leukemia; 108% with OVCAR-8 ovarian; 99.1% in the assay on OVCAR-5 ovarian. Also, the growth with OVCAR-4 ovarian was 102%; in the assay with SK-OV-3 ovarian, 108%; in the assay on IGROV1 ovarian, 125%; in the assay with OVCAR-3 ovarian, 117%; in the assay with HS 578T breast, 86.5%; in the assay with NCI/ADR-RES ovarian, 78.5%.

On to `CN(C)c1ccc2cc(-c3nc4ccccc4s3)c(N)nc2c1`, for which the growth with SK-MEL-2 melanoma was 51.5%; in the assay with EKVX NSCLC, 67.7%; in the assay on SN12C renal it was 48.5%; in the assay on UO-31 renal, 51.8%; with TK-10 renal it was 111%; in the assay on ACHN renal, 102%. Besides, the growth in the assay with A498 renal was 38.2%; in the assay on CCRF-CEM leukemia, 6.43% (active); in the assay on MOLT-4 leukemia, 22.4%; in the assay on RPMI-8226 leukemia it was 10.6%; with OVCAR-8 ovarian it was 67.8%; with OVCAR-5 ovarian it was 121%. Also, the growth in the assay with OVCAR-4 ovarian was 78.3%; in the assay on SK-OV-3 ovarian, 50.9%; in the assay with IGROV1 ovarian it was 63.6%; in the assay with OVCAR-3 ovarian, 11.9%; in the assay with HS 578T breast, 91.9%; with NCI/ADR-RES ovarian, 34.3%.
